Screening results (PubChem BioAssay)
Shown are actives, neighbours in structure and some others; about 6.8% of the full set was active somewhere.
T cruzi growth-1 – T. cruzi proliferation inhibition; T. cruzi beta-gal in NIH3T3, GalScreen luminescence, 90 h; inhibition, % at 8.34 µM; 5.9% of 77,000 active; AID 624255;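 active = mean inhibition above about 93%, with at least 55% of replicates each passing it, limit read from the data, passing the limit was not always enough; inconclusive = only one of those two conditions holds; inactive = neither condition holds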
Pf Dd2 growth – inhibitors of Plasmodium falciparum Dd2 growth. AID 1159554. 2.3% of 94,000 active. P. falciparum Dd2 growth, SYBR Green, 72 h; hits give low values. activity change, % at 10 µM; in the data active = activity change below about -80%; inconclusive = no clear call, values can overlap the other calls
C diff growth – C. difficile growth inhibition; growth activity, negative = inhibition, % at 16 µg/mL (by protocol); AID 1259249; Clostridium difficile clinical isolate growth, OD600, 24 h; hits give low values; 0.25% of 86,000 active;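 active = mean growth activity at or below -80% and every replicate also at or below -80%; inconclusive = mean at or below -80% but some replicate above -80%; inactive = mean growth activity above -80%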;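 note: 0% = DMSO wells and -100% = levofloxacin 16 µg/mL wells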
T cruzi growth-2 – blocks T. cruzi growth in NIH3T3 host cells | T. cruzi beta-gal in NIH3T3, GalScreen luminescence, 90 h | shares compounds with T cruzi growth-1 | inhibition, % at 8.35 µM | AID 651739 | 72% of 5,600 active;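 active = mean replicate inhibition above about 95% and at least 55% of replicates individually reaching it, limit read from the data; inconclusive = only one of the two criteria is met; inactive = neither criterion is met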
T cruzi growth-3 – inhibitors of T. cruzi proliferation. inhibition, % at 2.09 µM. shares compounds with T cruzi growth-1. T. cruzi beta-gal in NIH3T3, GalScreen luminescence, 90 h. AID 651740. 21% of 5,600 active;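 active = mean inhibition above about 95%, with at least 55% of replicates also reaching it, limit read from the data; inconclusive = meets just one of the two conditions; inactive = meets neither condition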;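 note: plate controls were neutral control median for no effect and positive control median for full effect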
NIH3T3 tox – NIH/3T3 (mouse) viability loss; shares compounds with T cruzi growth-1; NIH/3T3 viability, CellTiter-Glo ATP luminescence, 90 h; cytotoxicity (signal decrease), % at 8.35 µM; 14% of 5,600 active;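 active = mean signal decrease across replicates above about 35% based on untreated-well scatter, with enough replicates individually passing, limit read from the data; inconclusive = no rule stated though some were filed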;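 note: 0% = median of neutral control wells and 100% = median of positive control wells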
3T3 cytotox 2 – NIH/3T3 (mouse) viability loss; NIH/3T3 viability, CellTiter-Glo ATP luminescence, 90 h; 56% of 5,600 active; inhibition, % at 24.9 µM; shares compounds with T cruzi growth-1;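 active = mean loss of cell viability signal at or above a set limit, and enough replicates individually reaching it; inconclusive = meets only the mean limit or only the replicate share; inactive = meets neither condition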;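 note: 0% = median of neutral control wells and 100% = median of positive control wells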
Numbers without * were called inactive; ? = inconclusive; / = not tested or not shown.

SMILES | T cruzi growth-1 | Pf Dd2 growth | C diff growth | T cruzi growth-2 | T cruzi growth-3 | NIH3T3 tox | 3T3 cytotox 2
C[C@@H]1CCCCO[C@@H](CN(C)S(=O)(=O)c2ccccc2)[C@@H](C)CN([C@@H](C)CO)C(=O)c2cc(NC(=O)C3CCCCC3)ccc2O1 | 52.0 | -76.3 | -2.3 | / | / | / | /
C[C@H](CO)N1C[C@H](C)[C@H](CN(C)Cc2ccc3c(c2)OCO3)Oc2cc(C#CCN(C)C)ccc2S1(=O)=O | 76.4 | ? | 7.9 | / | / | / | /
COc1ccc2c3c(n(C)c2c1)[C@H](CO)N(Cc1cc(F)ccc1F)CC31CCN(C(=O)C2CC2)CC1 | / | ? | -6.0 | / | / | / | /
N#C[C@@H]1[C@H](c2ccc(C#CC3CCCCC3)cc2)[C@H](CO)N1S(=O)(=O)c1ccccc1 | 80.3 | -71.0 | -5.6 | / | / | / | /
COc1cccc(CNC(=O)[C@@H]2[C@@H](CO)[C@@H]3Cn4c(ccc(C5=CCCC5)c4=O)[C@@H]3N2CC2CC2)c1 | 37.4 | -9.0 | 2.2 | / | / | / | /
CN(C)C(=O)c1cccc(-c2ccc([C@H]3[C@H](CO)N4C(=O)CN(C(=O)CC5CC5)C[C@@H]34)cc2)c1 | / | 16.2 | 0.5 | / | / | / | /
COCCNC(=O)C[C@@H]1C[C@@H]2c3cc(NC(=O)Nc4ccccc4)ccc3O[C@@H]2[C@H](CO)O1 | 51.3 | 15.9 | 0.2 | / | / | / | /
CC(C)NC(=O)Nc1ccc2c(c1)C(=O)N([C@@H](C)CO)C[C@@H](C)[C@H](CN(C)Cc1ccc(C(=O)Nc3ccccc3N)cc1)O2 | / | -13.3 | -0.2 | / | / | / | /
Cc1ccc(S(=O)(=O)Nc2ccc3c(c2)C(=O)N([C@@H](C)CO)C[C@H](C)[C@@H](CN(C)CC2CC2)OCCCC[C@H](C)O3)cc1 | 30.3 | -76.3 | 2.0 | / | / | / | /
C[C@@H]1CN([C@@H](C)CO)C(=O)c2cc(NS(=O)(=O)c3ccc(F)cc3)ccc2O[C@@H](C)CCCCO[C@H]1CN(C)S(=O)(=O)c1ccc(F)cc1 | 112.6* | -46.6 | -3.4 | 106.8* | 56.0 | 5.5 | -1.2
CN1CCN(C(=O)C[C@@H]2CC[C@H]3[C@@H](COc4ccc(NC(=O)C5CCOCC5)cc4C(=O)N3C)O2)CC1 | 54.8 | / | -5.3 | / | / | / | /
C[C@H](CO)N1C[C@H](C)[C@@H](CN(C)C)Oc2cc(C#CC3CCCCC3)ccc2S1(=O)=O | 76.4 | -53.9 | 16.5 | / | / | / | /
C[C@H](CO)N1C[C@H](C)[C@H](CN(C)S(=O)(=O)c2ccccc2)Oc2ncc(C#Cc3ccc(C(F)(F)F)cc3)cc2C1=O | 91.7* | -51.1 | 8.2 | 107.4* | 81.1 | 32.5 | 31.8*
CCC(=O)Nc1ccc2c(c1)OC[C@H](C)N(C(=O)Cc1cccnc1)C[C@H](C)[C@@H](OC)CN(C)C2=O | / | 27.1 | 0.7 | / | / | / | /
CC=Cc1ccc2n(c1=O)C[C@@H]1[C@@H](CO)[C@H](C(=O)N3CCc4ccccc4C3)N(C(=O)COC)[C@H]21 (mixture of isomers) | / | 23.2 | 3.5 | / | / | / | /
CN(C)C(=O)c1cccc(-c2ccc([C@H]3[C@@H](C#N)N(C(=O)C4CCCCC4)[C@H]3CO)cc2)c1 | 37.7 | -12.5 | 7.6 | / | / | / | /
COc1ccc(-c2cnc3c(c2)C(=O)N([C@H](C)CO)C[C@H](C)[C@@H](CN(C)C(=O)CN(C)C)O3)cc1 | 105.4* | -6.6 | -6.6 | 35.6 | 3.3 | 23.3 | 1.7
C[C@H]1CN([C@@H](C)CO)S(=O)(=O)c2ccc(C#CC3CC3)cc2O[C@@H]1CN(C)C(=O)c1ccncc1 | 86.5 | -66.2 | -13.1 | / | / | / | /
C[C@@H]1CN([C@H](C)CO)C(=O)c2cccc(NC(=O)Nc3ccc4c(c3)OCO4)c2O[C@@H]1CN(C)Cc1ccc(C(F)(F)F)cc1 | 31.3 | -15.2 | 9.2 | / | / | / | /
COc1ccc(S(=O)(=O)N(C)C[C@@H]2OCCCC[C@H](C)Oc3ccc(NS(=O)(=O)c4ccc(F)cc4)cc3C(=O)N([C@H](C)CO)C[C@H]2C)cc1 | 81.4 | -60.1 | 18.4 | / | / | / | /
C[C@H](CO)N1C[C@H](C)[C@H](CN(C)S(=O)(=O)c2ccc(Cl)cc2)OCCCC[C@H](C)Oc2ccc(NC(=O)Nc3ccc(F)cc3)cc2C1=O | 84.6 | -56.2 | -6.0 | / | / | / | /
CCCC(=O)Nc1ccc2c(c1)C(=O)N(C)C[C@@H](OC)[C@@H](C)CN(Cc1ccncc1)[C@@H](C)CO2 | 11.7 | / | / | / | / | / | /
C[C@@H]1CCCCO[C@H](CN(C)S(=O)(=O)c2ccc(F)cc2)[C@@H](C)CN([C@@H](C)CO)C(=O)c2cc(NC(=O)Nc3ccc(F)cc3)ccc2O1 | 100.1* | -65.9 | -5.6 | 108.1* | 45.7 | 9.8 | 50.9*
C[C@@H]1CN([C@@H](C)CO)C(=O)c2cc(C#CCN(C)C)cnc2O[C@@H]1CN(C)S(=O)(=O)c1ccccc1 | 40.8 | 24.9 | -1.6 | / | / | / | /
CO[C@H]1CN(C)C(=O)c2ccc(NC(=O)c3ccccc3F)cc2OC[C@H](C)NC[C@H]1C | -18.4 | 24.0 | / | / | / | / | /
SMILES | T cruzi growth-1 | Pf Dd2 growth | C diff growth | T cruzi growth-2 | T cruzi growth-3 | NIH3T3 tox | 3T3 cytotox 2
C/C=C/c1ccc2c(c1)O[C@H](CN(C)C(=O)c1cccc(F)c1)[C@H](C)CN([C@H](C)CO)S2(=O)=O | 78.0 | -39.6 | -1.2 | / | / | / | /
COc1cccc(-c2ccc3n(c2=O)C[C@@H]2[C@@H](CO)[C@H](C(=O)N(C)C)N(CC4CC4)[C@H]32)c1 | 103.9* | -1.6 | 5.3 | 107.4* | 18.2 | 11.9 | ?
N#C[C@H]1[C@@H](c2ccccc2-c2cccc(F)c2)[C@H](CO)N1S(=O)(=O)c1cccc(F)c1 | / | -25.5 | -11.7 | / | / | / | /
CNC[C@H]1Oc2c(NC(=O)Nc3ccc(C(F)(F)F)cc3)cccc2C(=O)N([C@H](C)CO)C[C@@H]1C | 54.1 | -5.3 | 6.7 | / | / | / | /
CO[C@@H](CN(C)S(=O)(=O)c1ccc(Cl)cc1)[C@@H](C)CN([C@H](C)CO)S(=O)(=O)c1cccc(Cl)c1 | ? | -39.6 | / | 92.0 | 56.5 | 54.2* | 78.8*
CCCC#Cc1ccc([C@H]2[C@@H](CO)N3CCCCN(Cc4cccnc4)C[C@H]23)cc1 | ? | -51.8 | 6.5 | 108.2* | 92.3 | 29.0 | 102.4*
N#C[C@H]1[C@@H](c2ccc(C#CCC3CCCC3)cc2)[C@@H](CO)N1C(=O)c1ccccn1 | 97.2* | ? | -4.5 | 101.5* | 111.6* | -24.9 | 93.4*
COc1ccc(S(=O)(=O)N(C)C[C@H]2OCCCC[C@@H](C)Oc3ccc(NS(=O)(=O)c4ccc(F)cc4)cc3C(=O)N([C@@H](C)CO)C[C@H]2C)cc1 | 100.4* | -51.3 | 6.0 | 98.5* | 75.1 | -16.2 | -14.6
CC(C)C#Cc1ccc2c(c1)O[C@H](CN(C)C(=O)Nc1ccccc1)[C@H](C)CN([C@@H](C)CO)S2(=O)=O | / | -4.7 | 4.1 | / | / | / | /
Cc1ccc(S(=O)(=O)N(C)C[C@@H]2OCCCC[C@@H](C)Oc3ccc(NC(=O)NC4CCCCC4)cc3C(=O)N([C@H](C)CO)C[C@H]2C)cc1 | 98.8* | -81.2* | 17.9 | 108.9* | 70.9 | -20.2 | -18.6
